From PubChem BioAssay AID2685 (National Center for Advancing Translational Sciences (NCATS), 2010)
Screen size: about 320,000 compounds; about 2,100 (0.66%) were called active. Roughly 53% stayed inconclusive and do not appear here. Calls follow the shape of the dose curve; as a rule, active = well fitted inhibition curve with a large enough effect in the signal ratio, with a control signal flat (not every such curve was filed as active); inconclusive = small, poorly fitted or top-dose-only effect, or effect the other way, or a change in a side signal; inactive = flat fitted curve, though single readings scatter; the % refers to the signal ratio. This excerpt belongs to a sample that is enriched for actives.

Experiment: qHTS Assay for Lipid Storage Modulators in Drosophila S3 Cells;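 as to cell number change: cells counted by Cell Tracker Red CMTPX staining in the red channel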; as to lipid storage change, negative = inhibition: % is scaled to controls: 0 for no effect and ±100 for the full control effect
Details: BODIPY lipid droplet fluorescence, 18-24 h, cells fed with added oleic acid; cell number change: measured here: cell count max response; series mostly up to 46.1 µM; lipid storage change, negative = inhibition: at the top concentration
In short: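 Drosophila S3 cells got compounds at several concentrations plus oleic acid (400 uM solution). Laser-scanning cytometry with 488 nm excitation read lipid droplets at 500-530 nm and cells at 575-640 nm. Percent activity was relative to 20 uM Triacsin C.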
Potency is read from the fitted curve at half-maximal effect.

SMILES | lipid storage change, negative = inhibition | cell number change | outcome | Potency
O=C(NCC(O)c1ccc2ccccc2c1)c1c(F)cccc1F (stereo not given) | 10.9% (inactive) | 4.67% | – | –
Cn1c(=O)c2cc3c(nc2n(C)c1=O)CC(c1ccccc1)CC3=O (stereo not given) | -3.1% (inactive) | 11.1% | – | –
Cc1cccc(N2CC(C(=O)NCCC3=CCCCC3)CC2=O)c1C (stereo not given) | – | – | inactive | –
COc1ccc(-n2cc(CN(C)C(C)c3ccncn3)c(-c3cccc(F)c3)n2)cc1 (stereo not given) | 10.9% (inactive) | -0.848% | – | –
Cc1ccc2[nH]c(O)c(N=NC(N)=S)c2c1 | -0.73% (inactive) | 9.04% | – | –
Nc1nc(SCC(=O)Nc2cccnc2Cl)n[nH]1 | – | – | inactive | –
Cc1ccc(C(=O)NCC(c2ccco2)N2CCCCC2)s1 (stereo not given) | 0.161% (inactive) | 20.8% | – | –
CN1CCN(C(=O)c2cc(Cl)ccc2NC(=O)c2ccc(Cl)cc2Cl)CC1 | -0.54% (inactive) | – | – | –
COc1ccc2ccccc2c1/C=N/NC(=O)c1ccc([N+](=O)[O-])cc1 | -10.6% (inactive) | -15.8% | – | –
Cc1ccc(C(=O)Nc2ccc(C(=O)OCc3cc(=O)n4ccsc4n3)cc2)cc1 | 6.49% (inactive) | 10.6% | – | –
COc1ccc(CC(=O)NNC(=O)COc2ccc(Br)cc2C)cc1OC | 14.4% (inactive) | 1.07% | – | –
CCOC(=O)C1=C(N)OC2=C(C(=O)CC(C)(C)C2)C1c1cccnc1 (stereo not given) | 26.8% (inactive) | -4.63% | – | –
Cc1ccnc2nc(C(=O)Nc3nc(-c4ccccn4)cs3)nn12 | – | -16% | – | 1.64 µM (active)
CCN(C(=O)COC(=O)/C=C/c1ccc(OC(F)F)c(OC)c1)C1CCS(=O)(=O)C1 (stereo not given) | 3.68% (inactive) | 4.02% | – | –
O=C(NCCN1C(=O)S/C(=C\c2ccc(Cl)c(Cl)c2)C1=O)C1COc2ccccc2O1 (stereo not given) | – | – | inactive | –
COc1ccccc1NC(=O)COC(=O)CCn1c(C)csc1=O | 22.3% [at 0.0737 µM] (inactive) | -23.2% | – | –
O=C1COc2ccc(S(=O)(=O)N3CCN(c4cccc(Cl)c4)CC3)cc2N1 | – | -0.295% | inactive | –
O=C(/C=C\c1ccc(-c2cccc([N+](=O)[O-])c2)o1)N1CCOCC1 | 0.516% (inactive) | 1.96% | – | –
CCOc1ccc(NC(=O)C2C(c3ccccc3)C2(Cl)Cl)cc1 (stereo not given) | – | -15.7% | – | 16.4 µM (active)
N/C(=N\OC(=O)c1cccnc1)c1ccccc1Cl | -0.604% (inactive) | -1.5% | – | –
Cc1ccc(S(=O)(=O)NN2C(=O)c3ccccc3NC2c2ccccc2)cc1 (stereo not given) | 0.893% (inactive) | 14.4% | – | –
COc1ccc(Nc2cc(C)c3cc([N+](=O)[O-])ccc3n2)cc1 | -8.57% (inactive) | 3.7% | – | –
CCn1cc([N+](=O)[O-])c(C(=O)N2CCCC2)n1 | – | -10.5% | – | 29.1 µM (active)
Cc1nc2cc(NC(=O)Nc3cccc4ccccc34)ccc2n1C | -7.94% (inactive) | 19.9% | – | –

SMILES | lipid storage change, negative = inhibition | cell number change | outcome | Potency
CN(C)S(=O)(=O)c1ccc(NC(=O)c2ccc([N+](=O)[O-])cc2)cc1 | -4.71% (inactive) | -1.07% | – | –
CCCNS(=O)(=O)c1cccc(C(=O)OCc2cc(=O)oc3cc(OC)ccc23)c1 | – | 20.2% | – | 0.326 µM (active)
Cc1ccc(C(=O)NCCn2cc(SCC(=O)Nc3cc(C)on3)c3ccccc32)cc1 | -4.46% (inactive) | – | – | –
CC(=O)/C=C\c1ccccc1OC(=O)c1cc2ccccc2oc1=O | -11.6% (inactive) | -9.71% | – | –
Cc1ccc(S(=O)(=O)N2CCN(C(=O)CNC(=O)c3sc4ccccc4c3Cl)CC2)cc1 | – | – | inactive | –
C[C@H](NC(=O)c1nc[nH]c1C(=O)N[C@@H](Cc1ccccc1)C(=O)OC(C)(C)C)C(=O)OC(C)(C)C | 16% (inactive) | 1.8% | – | –
CCC(=O)Nc1ccc2c(c1)ncn2-c1ccc(C)cc1 | -1.57% (inactive) | 19.8% | – | –
CCOC(=O)c1ccc(-c2csc(NC(=O)CN3CCC(C)CC3)n2)cc1 | – | 3.78% | – | 2.91 µM (active)
C/C=C/c1ccc(OCCn2nnc3ccccc32)c(OC)c1 | -26% (inactive) | 1.4% | – | –
O=C1CCCN1c1ccc(S(=O)(=O)N2CCCCC2)cc1[N+](=O)[O-] | 2.6% (inactive) | 14.2% | – | –
O=C(NCCc1ccccc1)C1CCN(C(=O)Nc2ccccc2)CC1 | 16.6% (inactive) | -33.1% | – | –
CCCn1c(N)c(C(=O)CN(C)CC(=O)Nc2cc(C)ccc2C)c(=O)[nH]c1=O | 26.4% (inactive) | 15.5% | – | –
CN(CC(=O)Nc1ccc(Cl)cc1)CC(=O)Nc1ccc(C(N)=O)cc1 | 0.257% (inactive) | -11% | – | –
CC(C)(C)OC(=O)[C@H](Cc1ccccc1)NC(=O)c1[nH]cnc1C(=O)Nc1ccc(Cl)cc1 | -47.5% (inactive) | -19.3% | – | –
O=[N+]([O-])c1ccccc1S(=O)(=O)N1CCCCC1 | – | – | – | 3.66 µM (active)
Cc1cccc(OCC(=O)O/N=C(\N)c2ccccn2)c1C | -9.68% (inactive) | -6.52% | – | –
COc1ccc(CCN2C(=O)/C(=C\c3ccco3)SC2=S)cc1OC | -6.07% (inactive) | -20.3% | – | –
COc1cccc(NC(=O)CSc2nnc(Cn3nnc4ccccc43)n2C)c1 | -5.06% (inactive) | 1.13% | – | –
CC(NC(=O)COC(=O)CNC(=O)c1ccc(-c2ccccc2)cc1)c1ccccc1 (stereo not given) | 1.51% (inactive) | 0.973% | – | –
C=CCSc1nnc(NC(=O)C2CC(=O)N(Cc3ccc(C)cc3)C2)s1 (stereo not given) | 18.9% (inactive) | -7.78% | – | –
Cc1ccccc1NC(=S)C1=C(O)c2sccc2N(C)S1(=O)=O | – | – | inactive | –
Cc1ccc(-c2nnn(CC(=O)N3C(C)CCCC3C)n2)cc1 (stereo not given) | – | -11% | – | 10.3 µM (active)
COC(=O)c1ccc(CSc2nc3ccccc3c(=O)n2N)cc1 | – | -1.8% | inactive | –
O=c1nc(-c2ccccc2)cc(C(F)(F)F)[nH]1 | -9.25% (inactive) | -9.42% | – | –

SMILES | lipid storage change, negative = inhibition | cell number change | outcome | Potency
CCc1ccc(OCCn2ccnc2)cc1 | 12.1% (inactive) | -22.2% | – | –
c1ccc(-c2csc3ncnc(NCc4ccccn4)c23)cc1 | -14.3% (inactive) | -13.1% | – | –
Cc1ccsc1/C=N/n1cnnc1 | -1.09% (inactive) | 4.23% | – | –
COC(=O)C(NC(=O)c1ccccc1Cl)(Nc1ncc(S(=O)(=O)c2ccc([N+](=O)[O-])cc2)s1)C(F)(F)F (stereo not given) | – | 9.68% | – | 20.6 µM (active)
COc1cc2c(cc1OC)CN(c1nc(-c3cccnc3)nc3ccccc13)CC2 | 13.7% (inactive) | 13.3% | – | –
COc1ccc(S(=O)(=O)N(CC(=O)NCCC(C)C)c2ccccc2)cc1OC | -27.8% (inactive) | -21.6% | – | –
O=C1OCCC1Sc1nnc(-c2ccc(Br)cc2)o1 (stereo not given) | 5.68% (inactive) | 7.55% | – | –
COc1ccc(CCNC(=O)CCCOc2cc(=O)n(C)c3ccccc23)cc1OC | -2.82% (inactive) | 11.7% | – | –
O=C1NC(N2CCOCC2)=N/C1=C/c1ccc2c(c1)OCO2 | 5.19% (inactive) | – | – | –
O=C(CCCSc1ccc(Cl)cc1)Nc1cc(S(=O)(=O)N2CCOCC2)ccc1O | 5.44% (inactive) | -18.8% | – | –
C=CCn1c(CCNC(=O)c2ccco2)nc2ccccc21 | -5.61% (inactive) | 8.97% | – | –
O=C(COC(=O)Cn1cnc2ccccc21)NCc1ccc(F)cc1 | 6.01% (inactive) | 21.3% | – | –
CCN(CC)c1ccc(/C=C(/C#N)C(=O)NCc2ccccc2)o1 | – | -20.4% | – | 2.06 µM (active)
O=C(Nc1ccccc1Cl)c1ccccc1 | -0.566% (inactive) | 0.403% | – | –
Cc1cc(=O)n2[nH]nnc2n1 | -9.73% (inactive) | -0.264% | – | –
CC(=O)Nc1ccc(S(=O)(=O)N(C)CC(=O)OCC(=O)N2CCCCCC2)cc1 | -14.5% (inactive) | -4.09% | – | –
CCOC(=O)C1CCN(C(=O)CCc2c(C)nc3c(-c4ccc(F)cc4)c(C)nn3c2C)CC1 | 6.7% (inactive) | 9.15% | – | –
O=C(Nc1ccccn1)c1cc(-n2cnnc2)ccc1Cl | 1.83% (inactive) | -4.08% | – | –
C/C(=C\c1cc2ccccc2o1)C1Nc2cccc3cccc(c23)N1 | 19.1% (inactive) | 7.96% | – | –
COc1cccc(CC(NC(C)=O)C(=O)NC2CCN(C(=O)Nc3ccc(C)cc3)CC2)c1 (stereo not given) | -17.2% (inactive) | -3.63% | – | –
COc1ccc(NC(=O)COC(=O)C2CC(=O)N(Cc3ccc(C)cc3)C2)cc1 (stereo not given) | – | -4.17% | – | 2.06 µM (active)
Oc1ccccc1N1CCN(c2ncnc3scc(-c4ccccc4)c23)CC1 | – | -12.6% | – | 0.92 µM (active)
Cc1ccc2nc(/C(C#N)=C\c3ccc([N+](=O)[O-])o3)[nH]c2c1 | – | -22.5% | – | 6.51 µM (active)
CCOC(=O)c1c(NC(=S)N2CCOCC2)sc2c1CCN(C(=O)OCC)C2 | -15.8% (inactive) | -10.4% | – | –

SMILES | lipid storage change, negative = inhibition | cell number change | outcome | Potency
Oc1ccc2ccccc2c1C=Nc1ccc(N2CCOCC2)cc1 | – | – | inactive | –
O=C(NC1CCCc2ccccc21)c1ccccc1 (stereo not given) | 21.6% (inactive) | 96.9% | – | –
CCOC(=O)C1CCN(c2ccc([N+](=O)[O-])cc2)CC1 | -22.6% (inactive) | -12% | – | –
CCN1CCc2nc(NC(=O)C(c3ccccc3)c3ccccc3)sc2C1 | – | -8.16% | – | 20.6 µM (active)
Cc1cc(=O)oc(C)c1C(=O)N1CCN(c2ccc(F)cc2)CC1 | – | -3.9% | – | 23.1 µM (active)
COc1ccc2c(c1)C(C)=CC(C)(C)N2S(=O)(=O)c1ccc(C)cc1 | 8.71% (inactive) | 5.92% | – | –
Cc1c(C(=O)N(CCC#N)c2ccccc2)sc2nc3n(c(=O)c12)CCCC3 | -10.6% (inactive) | 7.46% | – | –
Cc1ccc(S(=O)(=O)NC(CC(=O)O)c2ccc(F)cc2)cc1 (stereo not given) | -0.309% (inactive) | 2.4% | – | –
CCCn1cc2c(c1-c1ccc(C)cc1)c(=O)n(C)c(=O)n2C | – | 4.81% | inactive | –
CC(C)N(Cc1ccccc1)S(=O)(=O)c1cccs1 | -12.8% (inactive) | – | – | –
CCn1nc(C)cc1C(=O)N1CCc2c([nH]c3ccccc23)C1c1cc(F)ccc1F (stereo not given) | -9.5% (inactive) | 8.47% | – | –
Cc1cc2c(cc1S(=O)(=O)Nc1cccc(C)c1C)n(C)c(=O)c(=O)n2C | – | -26.2% | – | 9.2 µM (active)
COc1ccc(N2CCN(C(=O)COC(=O)c3ccco3)CC2)cc1 | -1.86% (inactive) | 6.24% | – | –
CCC1CN(C(=O)N2CCC(C(=O)NCc3ccccc3C)CC2)c2ccccc2O1 (stereo not given) | – | -0.59% | – | 3.66 µM (active)
Cc1c(C)n(CCO)c2ncnc(Nc3ccc(F)cc3)c12 | – | 17.8% | inactive | –
O=C(CN1C(=O)NC(Cc2ccccc2)C1=O)Nc1ccc(OC(F)(F)F)cc1 (stereo not given) | – | -11.8% | – | 23.1 µM (active)
O=C(C(c1ccccc1)c1ccccc1)N1CC[C@@]2(O)CCCC[C@H]2C1 | -7.45% (inactive) | -2.81% | – | –
CN(C)c1ccc(C(=O)N2CCCC(CCC(=O)N3CCN(c4ccccn4)CC3)C2)cc1 (stereo not given) | -21.3% (inactive) | -25.3% | – | –
CCC(=O)Nc1nc(C)c(-c2csc(Nc3cccc(O)c3)n2)s1 | – | -27% | – | 29.1 µM (active)
COc1ccc(N2C(=O)C3CCCN3C2=S)cc1 (stereo not given) | – | 13% | inactive | –
Cc1ccccc1C(=O)NC1CCN(CC(=O)NCc2ccccc2)CC1 | -3.57% (inactive) | 13.5% | – | –
